CHT allo act: allosterically activates the human high affinity choline transporter; B-score at 10 µM; Q9GZV3; 0.49% of 310,000 active; CHT-expressing cells, membrane potential dye, choline EC20; hits give high values; LV-AA mutant CHT in HEK293 cells; AID 488977;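 active = initial fluorescence not abnormally high and integrated response B-score, plate-corrected, over 3 SD above library mean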
Target sequence (Q9GZV3 whole entry, looked up): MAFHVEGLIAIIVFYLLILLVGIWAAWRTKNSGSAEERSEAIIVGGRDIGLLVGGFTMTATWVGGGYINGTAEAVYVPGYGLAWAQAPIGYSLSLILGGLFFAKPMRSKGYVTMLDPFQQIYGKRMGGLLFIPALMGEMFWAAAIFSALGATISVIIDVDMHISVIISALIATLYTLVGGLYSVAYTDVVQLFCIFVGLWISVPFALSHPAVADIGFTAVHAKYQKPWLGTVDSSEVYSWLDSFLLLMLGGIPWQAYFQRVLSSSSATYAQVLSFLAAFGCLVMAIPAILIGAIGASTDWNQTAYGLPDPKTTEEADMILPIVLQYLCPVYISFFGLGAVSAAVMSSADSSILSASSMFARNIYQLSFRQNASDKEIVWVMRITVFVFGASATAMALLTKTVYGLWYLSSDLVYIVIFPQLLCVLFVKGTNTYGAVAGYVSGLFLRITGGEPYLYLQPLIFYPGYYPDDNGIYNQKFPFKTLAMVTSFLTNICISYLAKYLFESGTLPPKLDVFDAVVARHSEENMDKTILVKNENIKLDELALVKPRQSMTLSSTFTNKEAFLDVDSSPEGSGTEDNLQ
HIF activator: HIF pathway transcriptional activation; 0.32% of 300,000 active; activation, % at 7.5 µM (by protocol); U2OS HRE-luciferase reporter, luminescence; normalized: DMSO 0%, desferrioxamine 100%;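 active = mean activation of at least 10% of the iron chelator positive control signal, with at least half of replicates also reaching 10%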
AI-2 QS mod: Vibrio harveyi AI-2 quorum sensing modulation; Vibrio harveyi JMH597 AI-2 luminescence/OD600 ratio, 9 h; hits give low values; strain lacks LuxN and CqsS sensors; 0 = neutral-control median; activity change, % at 7.5 µM; 0.4% of 300,000 active; AID 2094; in the data active = activity change below about -75%, passing the limit was not always enough;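 also: luminescence divided by OD600 gain over 9 h not by final OD600 alone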
Platelet DG rel: platelet dense granule release activity. human platelet-rich plasma, SFLLRN dense granule ATP release, luminescence. inhibition, %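 (compounds screened at 7.5 µM in platelet-rich plasma)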. 0.22% of 300,000 active;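 active = mean replicate score, as percent of positive control, at or above 50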
CHT inh: inhibits the human high affinity choline transporter | Q9GZV3 | CHT-expressing cells, membrane potential dye, choline response; hits give low values | B-score at 10 µM | 0.86% of 310,000 active;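 active = B-score over 3 SD under the library average, and starting fluorescence ratio not unusually high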;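 also: choline stimulus applied at its EC90 after an EC20 pre-addition; B-score computed on integrated fluorescence ratio after choline addition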
VLA-4 inh: inhibition in a human VLA-4 binding assay. P13612. VLA-4 expressing cells, ligand binding flow cytometry. inhibition, % (about 7 µM as worked out from the volumes in the protocol). 0.2% of 330,000 active; in the data active = inhibition above about 50%
CHT act confirm: confirmation of human choline transporter (CHT) activators | CHT-expressing cells, membrane potential dye fluorescence (FDSS); % of choline EC20–EC90 response window; HEK293 expressing CHT LV-AA mutant; choline added at its EC20 | shares compounds with CHT allo act | AID 504833 | activation, % at 10 µM | 91% of 2,500 active;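 active = primary screen active, with duplicate mean activation above negative control mean plus 3 SD, cut at about 11% in these data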
HEK293 MP dye: activity in parental HEK293 cells lacking CHT; shares compounds with CHT allo act; membrane potential dye fluorescence (FDSS); measured after EC20 choline addition; ratio readout change at 10 µM, hits read low; 62% of 2,500 active; AID 623908;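 active = duplicate-averaged ratio beyond 3 SD from buffer wells, up or down, though filed actives are nearly all decreases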
Hits are given with their value; . = inactive; ? = inconclusive; / = no result shown. In the library only some 2.2% were active in any assay of this set; here they are far more common.

SMILES	CHT allo act	HIF activator	AI-2 QS mod	Platelet DG rel	CHT inh	VLA-4 inh	CHT act confirm	HEK293 MP dye
Cc1ccc(N(C)C(=O)C2CCCN2S(=O)(=O)c2ccc3c(c2)n(C)c(=O)c(=O)n3C)cc1 (stereo not drawn)	6.5	.	.	.	.	.	24	-44
Cc1ccc2nc3c(cc(C#N)c(=N)n3Cc3cccnc3)c(=O)n2c1	8.5	.	.	.	.	.	41	-28
COc1ccc2c(c1)c(C)cc[n+]2Cc1ccccc1	6.7	.	.	.	.	.	74	-67
O=C(NC(=S)Nc1ccccc1)c1cc(-c2ccccc2)nc2ccccc12	.	.	.	.	.	.	/	/
O=C(c1cc2cc(Cl)ccc2[nH]1)N1CCN(c2ccccc2F)CC1	.	.	.	.	.	.	/	/
C#CCN1C(=O)S/C(=C/C=C/c2ccc(N(C)C)cc2)C1=O	.	/	/	/	.	.	/	/
CCN1CCN(c2nc3ccccn3c(=O)c2C=O)CC1	.	.	.	.	.	.	57	-51
COc1ccc(S(=O)(=O)NCC2CCCN(C(=O)CSC)C2)cc1 (stereo not drawn)	.	.	.	.	.	.	/	/
CC(NC(=O)COC(=O)Cc1ccsc1)c1ccccc1 (stereo not drawn)	6.38	.	.	.	.	.	.	.
CC(=O)N(Cc1c(C#N)c2ccccc2n1C)c1ccccc1	.	.	.	?	.	.	/	/
COc1ccc(C(=O)CSc2nnc(CNC(=O)c3ccco3)n2C)cc1	6.59	.	.	.	.	.	69.4	-50.9
Cc1ccc(O)c(CNc2ccccn2)c1	.	.	.	.	.	.	/	/
C=CC[n+]1c(-c2ccc(Cl)cc2Cl)csc1Nc1ccc(NC(C)=O)cc1	14	.	.	.	.	.	.	.
CCOC(=O)C1CCN(c2cc(C)nc3ccc(OC)cc23)CC1	7.78	.	.	.	.	.	42.3	-72.5
Cc1cc(Nc2ncc(Cl)cc2Cl)n(-c2ccccc2C)n1	8.82	.	.	.	.	.	42.1	.
Cc1ccc(-c2nc3ncccn3c2Nc2ccc3c(c2)OCCO3)o1	.	.	.	.	.	.	/	/
CCOc1cc2c(C#N)c(N3CCNCC3)nc(N)c2c(N)n1	6.47	.	.	.	.	.	44.8	-52.6
CCN(CC)CCCN(Cc1cc2cc3c(cc2[nH]c1=O)OCO3)C(=S)Nc1ccccc1	.	.	.	.	.	.	/	/
Cc1cccn2c(=O)c(C=O)c(N3CCN(C)CC3)nc12	7.1	.	.	.	.	.	71	-66
Cc1ccc(CNC(=O)C2CC2c2ccccc2)cc1 (stereo not drawn)	.	.	.	.	.	.	/	/
Cc1cc(C[n+]2cc(Cl)ccc2N)c2ncccc2c1	16	.	.	.	.	.	46	-39
C/C(=N\N=C(N)N)c1cccc([N+](=O)[O-])c1	6.4	.	.	.	.	.	27	-57
N#Cc1cc(Sc2ccccn2)c([N+](=O)[O-])cc1C#N	.	.	.	.	.	.	46.0	-41.3
O=C(c1ccccc1CCc1ccccc1)N1CCN(c2ccccn2)CC1	6.51	.	.	.	.	.	26.6	.
O=C(N/N=C(\c1ccccc1)c1cccnc1)c1ccc(O)cc1	.	.	.	.	.	.	/	/
SMILES	CHT allo act	HIF activator	AI-2 QS mod	Platelet DG rel	CHT inh	VLA-4 inh	CHT act confirm	HEK293 MP dye
COc1cc(C)ccc1OCc1cc(C(=O)N2CCN(C)C[C@@H]2c2ccccc2)no1	.	.	.	.	.	.	/	/
COc1ccc2nc(C)cc(N3CCC(C(N)=O)CC3)c2c1	7.2	.	.	.	.	.	61.2	-76.3
O=C(/C=C/Nc1ccccc1F)c1ccc(Br)cc1	.	.	.	.	.	.	/	/
C=CCSc1nc(O)c(CC)c(=O)n1C(C)CC (stereo not drawn)	.	.	.	.	.	.	/	/
Cc1ccc(C(=O)NC2CCCCCC2)cc1S(=O)(=O)N1CCOCC1	.	.	.	.	.	.	/	/
CN(CC(=O)Nc1ccc(F)cc1)C(=O)CSc1ncccn1	.	.	.	.	.	.	/	/
CCCCOc1ccccc1C1CC(=O)NC2=C1C(=O)CCC2 (stereo not drawn)	11	.	.	.	.	.	73	.
O=C(O)c1ccc(N=Nc2c(O)ccc3ncccc23)cc1	.	.	.	.	.	.	/	/
Cc1nnsc1C(=O)N/N=C/c1c(F)cccc1Cl	.	.	.	.	.	.	/	/
COc1ccc(OC)c(NC(=O)COC(=O)CCCN=C2NS(=O)(=O)c3ccccc32)c1	/	/	/	/	/	.	/	/
O=C(COC(=O)c1cc([N+](=O)[O-])ccc1N1CCOCC1)Nc1ccc(Cl)cn1	6.8	.	.	.	.	.	20	.
COCCCNc1cc(C)nc2ccccc12	.	.	.	.	.	.	56.5	-68.1
Nc1nc(Nc2ccccc2)nc2ccccc12	.	.	.	59	.	.	37	-66
Cc1cc(NCCCn2ccnc2)n2nc(C)c(-c3ccccc3)c2n1	8.46	.	.	.	.	.	47.3	-56.7
COC(=O)c1cc2c(C)[nH]c(C)c2cc(C(=O)OC)c1=O	.	.	.	.	.	.	30	-45
Cc1cc(N)c2ccccc2n1	8.05	.	.	.	.	.	64.5	-54.9
Cc1ccc(C[n+]2cccc(-c3ccccc3)c2)c(C)c1	8.43	.	.	.	.	.	59.4	.
CSc1nc(O)c(C(c2ccc(OC(C)C)cc2)c2c(O)nc(SC)[nH]c2=O)c(=O)[nH]1	.	.	.	.	.	.	/	/
Cc1ccc2c(c1)c(C)cc[n+]2Cc1ccccc1	9.8	.	.	.	.	.	42	-71
CCN(CC)CCn1c(=N)n(CC(O)COc2ccccc2)c2ccccc21 (stereo not drawn)	7.3	.	.	.	.	.	21	.
Cn1c(=O)n(CCc2ccccc2)c(=O)c2c1nc1n2CCCN1CCc1ccccc1	.	.	.	.	.	.	/	/
CCOC(=O)N1CCC(N2C(=O)c3ccccc3C2Nc2ccc(S(=O)(=O)N3CCOCC3)cc2)CC1 (stereo not drawn)	.	.	.	.	.	.	/	/
CCOC(=O)N1CCN(C(=O)c2ccc(Cn3c(=S)[nH]c4ccc(Br)cc4c3=O)cc2)CC1	.	.	.	.	.	.	/	/
COc1cccc2c(=O)c3c(cnn3C)n(C)c12	10	.	.	.	.	.	51	-55
Cc1cccc(C(=O)OCC(=O)Nc2c(C)n(C)n(-c3ccccc3)c2=O)c1O	/	/	/	/	/	.	/	/

Screens (PubChem)
